About 1,600 (2.2%) of roughly 72,000 compounds were called active. Shown is part of a subset that was picked to be rich in actives. Entries that show only a call come without a potency. Values without a mark were called inactive. Calls follow the shape of the dose curve; as a rule, active = well fitted inhibition curve with a large enough effect; inconclusive = small, poorly fitted or top-dose-only effect; inactive = flat fitted curve, though single readings scatter.
biological target: Luciferin 4-monooxygenase (Photinus pyralis) (UniProt P08659); assay: qHTS Assay for Inhibitors of Firefly Luciferase; settings: purified firefly luciferase, luminescence, 8 min; series mostly up to 57.1 µM; also: nearly all actives have a fitted effect of over 40% in size
Sequence (P08659 whole entry, looked up): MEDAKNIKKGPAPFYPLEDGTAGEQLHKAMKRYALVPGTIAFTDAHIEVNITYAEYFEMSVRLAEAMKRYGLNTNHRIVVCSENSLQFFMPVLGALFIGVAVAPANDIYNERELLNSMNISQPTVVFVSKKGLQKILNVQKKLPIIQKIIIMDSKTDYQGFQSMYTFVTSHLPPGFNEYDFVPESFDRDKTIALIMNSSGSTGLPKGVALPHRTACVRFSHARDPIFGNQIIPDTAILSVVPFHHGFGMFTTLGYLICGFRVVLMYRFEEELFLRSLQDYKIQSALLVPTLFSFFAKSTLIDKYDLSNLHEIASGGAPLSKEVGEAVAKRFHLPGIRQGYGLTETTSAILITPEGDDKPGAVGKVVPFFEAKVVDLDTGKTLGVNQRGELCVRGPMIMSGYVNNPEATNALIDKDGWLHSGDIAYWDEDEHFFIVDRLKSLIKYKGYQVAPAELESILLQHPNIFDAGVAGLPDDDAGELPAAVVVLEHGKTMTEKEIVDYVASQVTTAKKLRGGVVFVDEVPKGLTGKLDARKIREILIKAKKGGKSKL
Experimental: To aid in the interpretation of high-throughput screening (HTS) results derived from luciferase-based assays, we used quantitative HTS, an approach that defines the concentration-response behavior of each library sample, to profile the ATP-dependent luciferase from Photinus pyralis against more than 72 000 samples. Luciferase (PKLight, Cambrex Corporation) was assayed for its ability to generate light using ATP and luciferin as substrates. The ATP concentration in the assay (10 uM) was within the linear range of enzyme activity for the assay conditions used. See following reference for further details: [1] Auld DS, Southall NT, Jadhav A, Johnson RL, Diller DJ, Simeonov A, Austin CP, Inglese J. Characterization of chemical libraries for luciferase inhibitory activity. J Med Chem. 2008 Apr 24;51(8):2372-86. Auld DS, Zhang YQ, Southall NT, Rai G, Landsman M, Maclure J, Langevin D, Thomas CJ, Austin CP, Inglese J. A Basis for Reduced Chemical Library Inhibition of Firefly Luciferase Obtained from Directed Evolution. J. Med. Chem., 2009, 52 (5), pp 1450#1458 [3] Auld DS, Thorne N, Nguyen DT, Inglese J. A specific mechanism for nonspecific activation in reporter-gene assays. ACS Chem Biol. 2008 Aug 15;3(8):463-70. Auld DS, Thorne N, Maguire WF, Inglese J. Mechanism of PTC124 activity in cell-based luciferase assays of nonsense codon suppression. Proc Natl Acad Sci U S A. 2009 Mar 3;106(9):3585-90. Inglese J, Auld DS, Jadhav A, Johnson RL, Simeonov A, Yasgar A, Zheng W, Austin CP. Quantitative high-throughput screening: a titration-based approach that efficiently identifies biological activities in large chemical libraries. Proc Natl Acad Sci U S A. 2006 Aug 1;103(31):11473-8.
Four uL of substrate mix (final concentration, 50 mM imidazole pH 7.2, 50 mM KCl, 7 mM MgCl2, 10 uM ATP, 0.01% Tween 20, 0.05% BSA) was dispensed into white 1536 well plates. Twenty-three nL of compound was delivered by a pin tool and 2 uL of luciferase detector mix (PKLight, Cambrex) was added. Following 8-minute incubation at ambient temperature, luminescence was measured by a ViewLux (Perkin Elmer) at 5 seconds exposure/plate.
Potency is read from the fitted curve at half-maximal effect.

Row | Compound | Potency | activity change, negative = inhibition
1 | CCCCn1c(CN2CCN(CCO)CC2)nc2ccccc21 | inactive | –
2 | Cc1ccc(-c2noc(CCC(=O)Nc3ccccc3N3CCN(C)CC3)n2)cc1 | inactive | –
3 | COc1ccc(OC)c([C@H](O)CNC(=O)CN)c1 | inactive | –
4 | COc1ccc(N2CCN(C(=O)CSc3nc4cc(OC)c(OC)cc4cc3C#N)CC2)cc1 | inactive | –
5 | CC1=C(C(=O)OCc2ccccc2)C(c2ccco2)n2ncnc2N1 (stereo unspecified) | inactive | –
6 | COC(=O)c1cc(NC2c3ccccc3C(=O)N2c2ccc(Cl)cn2)cc(C(=O)OC)c1 (stereo unspecified) | 7.94 µM (active) | –
7 | N#Cc1c2c(c(-c3ccccc3)[nH]c1=O)CCCC2 | inactive | –
8 | COc1ccc2occ(C(=O)c3ccc(N=C(C)N(C)C)cc3)c2c1 | inactive | –
9 | CCNC(=O)CCc1nc(-c2ccc(C(C)(C)C)cc2)no1 | 5.01 µM (active) | –
10 | CCOc1cccc(C(=O)Nc2cccnc2)c1 | inactive | –
11 | CCOC(=O)c1nc(-c2ccc3c(c2)OCO3)[nH]c1C | 15.8 µM (active) | –
12 | CC(=O)/C(C)=N\O | inactive | –
13 | Cc1ccc(-c2noc(CCC(N)=O)n2)cc1 | inactive | –
14 | O=S(=O)(N1CCOCC1)N1CCN(c2ccccc2F)CC1 | inactive | –
15 | COc1ccccc1-c1cc(C(=O)N2CCCCC2)no1 | 25.1 µM (active) | –
16 | C/C(=C\C(=O)c1cccnc1)Nc1ccc(C)c(C)c1 | 12.6 µM (active) | –
17 | Cc1nnc(SCc2ccc(C(=O)c3ccc(Cl)cc3)o2)n1-c1ccccc1 | 12.6 µM (active) | –
18 | CCN(CC)S(=O)(=O)c1cccc(C(=O)Nc2ccccc2)c1 | inactive | –
19 | COc1ccc2nc(NC(=O)c3ccc(Br)s3)sc2c1 | 12.6 µM (active) | –
20 | O=C(CCN1C(=O)c2ccncc2C1=O)Nc1ccc2c(c1)OCCO2 | inactive | –
21 | CS(=O)(=O)N1CCC2(CC1)CN(Cc1cc(C(F)(F)F)cc(C(F)(F)F)c1)C2 | – | -0.965% [at 11.4 µM]
22 | COc1cc2c(cc1OC)C(c1ccncc1)CC(=O)N2 (stereo unspecified) | inactive | –
23 | CN=C1SC(C(=O)O)CC(=O)N1C (stereo unspecified) | inactive | –
24 | O=C(OCCO)c1cc(Cl)c(C(=O)OCCO)cc1Cl | inactive | –

Row | Compound | Potency | activity change, negative = inhibition
25 | C=CCN(CC=C)C(=O)CN1C(=O)c2ccccc2C1=O | inactive | –
26 | C=CCn1c(C)cc(C(=O)CN2C(=O)c3ccccc3C2=O)c1C | 3.98 µM (active) | –
27 | O=C(NCc1cccnc1)c1cn(-c2ccccc2)nc1-c1cccs1 | 10 µM (active) | –
28 | Cc1ccc(OCC(=O)Nc2ccc(-c3nc4ncccc4o3)cc2)cc1 | inactive | –
29 | CCOc1ccc(NC(=O)CSc2nc3c(c(=O)n2-c2ccccc2OC)SCC3)cc1 | inactive | –
30 | CCOC(=O)CSc1nnc(-c2cccc(Br)c2)o1 | inactive | –
31 | CNC(=O)NCCN1CCCC1=O | inactive | –
32 | CCCn1c(=O)c2[nH]c(-c3ccc(OCC(=O)NCCN)cc3)nc2n(CCC)c1=O | inactive | –
33 | O=C(Nc1cccnc1)c1ccc2c(c1)OCO2 | inactive | –
34 | Cn1c(=O)n(C)c2cc(C(=O)Nc3ccc4c(c3)OCO4)ccc21 | inactive | –
35 | CCOC(=O)CSc1nnc(-c2ccncc2)o1 | inactive | –
36 | CCCCSc1nnc(-c2ccc(C)cc2)o1 | 15.8 µM (active) | –
37 | Cc1noc(C)c1C(=O)Nc1ccccn1 | inactive | –
38 | CCn1nnc(NC(=O)c2c(OC)cccc2OC)n1 | inactive | –
39 | CCOc1ccc2nc(N3CCCN(C(=O)Nc4ccccc4C)CC3)c(C#N)cc2c1 | inactive | –
40 | Cc1ccc(C(=O)Nc2ccc3c(c2)OCO3)cc1S(=O)(=O)N1CCCCC1 | inactive | –
41 | Cc1ccc(C(=O)NCC2CCCO2)o1 (stereo unspecified) | inactive | –
42 | COc1ccc(NC(=O)c2c(C)oc3c2CCCC3)cc1 | inactive | –
43 | CC(=O)c1c(C)[nH]c(C(=O)NCCCN2CCCC2)c1C | inactive | –
44 | CCCOC(=O)c1[nH]c2c(c1C)C(=O)CC(c1cc(OC)c(OC)c(OC)c1)C2 (stereo unspecified) | inactive | –
45 | COC(=O)COc1ccc2oc(=O)cc(C)c2c1 | inactive | –
46 | Cc1ccnc(-n2sc3ccccc3c2=O)n1 | 20 µM (active) | –
47 | O=C(c1cc(-c2cccs2)on1)N1CCCCC1 | 15.8 µM (active) | –
48 | CCOC(=O)CCc1c(C)c2ccc(OCc3nn[nH]n3)c(C)c2oc1=O | inactive | –

Row | Compound | Potency | activity change, negative = inhibition
49 | c1ccc(-n2ncc(-c3nn[nH]n3)n2)cc1 | inactive | –
50 | CNc1nc(-c2ccccc2OC)nc2ccccc12 | – | -0.211% [at 2.29 µM]
51 | N[C@H](C(=O)O)c1ccc(C(=O)O)c(O)c1 | inactive | –
52 | CCOc1ccc(N(CC(=O)NCc2ccc(OC)cc2)S(=O)(=O)c2c(C)noc2C)cc1 | inactive | –
53 | Cc1ccc(OCC(O)CN2CCN(CC(O)COc3ccc(C)cc3Cl)CC2)c(Cl)c1 (stereo unspecified) | inactive | –
54 | Cn1c(NC(=O)c2ccc3c(c2)OCO3)cc(=O)n(C)c1=O | inactive | –
55 | CCCOc1ccc(/C(O)=C2/C(=O)C(=O)N(CCN(C)C)C2c2ccc(OC)c(OC)c2)cc1 (stereo unspecified) | inactive | –
56 | CCCOC(=O)C1=C(C)NC2=C(C(=O)C(C(=O)OC)C(C)C2)C1c1ccc(N(C)C)cc1 (stereo unspecified) | inactive | –
57 | CCCN1C2=C(C(=O)CCC2)C(c2ccc(O)c(Br)c2)C2=C1CCCC2=O | inactive | –
58 | CCOC(=O)c1cc(NC(=O)c2cccnc2)cc(C(=O)OCC)c1 | inactive | –
59 | Cc1onc(-c2ccccc2)c1C(=O)N1CCOCC1 | inactive | –
60 | CCc1ccc(-c2nnn(Cc3nn[nH]n3)n2)cc1 | inactive | –
61 | CCOC(=O)CCc1c(C)c(C#N)c2[nH]c3ccccc3n2c1=O | inactive | –
62 | COc1cccc(Cn2c(=O)c(CCc3ccccc3)nc3cnc(N(C)C)nc32)c1 | – | 0.592% [at 11.4 µM]
63 | O=C(NCc1ccco1)c1sc2cccc(F)c2c1Cl | inactive | –
64 | CCc1ccccc1N(CC(=O)N1CCN(c2ccccc2F)CC1)S(C)(=O)=O | inactive | –
65 | CCOc1ccc(C(=O)Nc2ccncc2)cc1 | inactive | –
66 | FC(F)Oc1ccccc1C1CC(c2ccc(Br)s2)Nc2ncnn21 (stereo unspecified) | inactive | –
67 | Cc1cc(C(=O)COC(=O)CCCN2C(=O)c3ccccc3C2=O)c(C)n1C | inactive | –
68 | O=C(COc1ccc2oc3c(c2c1)CCCC3)Nc1ccccn1 | inactive | –
69 | COc1cccc(-c2nc3cc(C)ccc3o2)c1 | 3.98 µM (active) | –
70 | C[C@H](CCC(=O)NCC(=O)O)[C@H]1CC[C@H]2[C@H]3[C@@H](C[C@@H](O)[C@]12C)[C@]1(C)CC[C@H](O)C[C@@H]1C[C@@H]3O | inactive | –
71 | Cc1ccc(F)cc1NC(=O)c1ccc2c(c1)OCO2 | inactive | –

Source: PubChem BioAssay AID411 (National Center for Advancing Translational Sciences (NCATS), 2006)
